High-throughput results from PubChem BioAssay.
In the library only some 13% were active in any assay of this set; here they are far more common.
Shiga inhibitor: inhibitors of Shiga toxin in Vero cells | Vero cells, Shiga toxin protein synthesis inhibition reporter | inhibition, % at 38.7 µM | actives 9.2% (n = 290,000) | AID 2315; in the data active = inhibition mostly above about 28%, no sharp cut-off; inactive = mostly below about 43%; note: 0% is about no effect
FMDV inh: blocks foot and mouth disease virus | actives 1.2% (n = 410,000) | FMDV antiviral cell-based qHTS | Potency, µM (series often up to 57.9 µM), inactives show at the highest dose activity change, negative = inhibition, actives largely listed as inhibitors | AID 1159524; calls by dose curve; tested in HEK293T cells; note: read-out not given here; potency is the fitted concentration of half-maximal effect; % is set by controls: 0 for no effect and ±100 for the full control effect; nearly all actives have a fitted effect of over 45% in size
CHX counter: counter-screen hit for Shiga toxin inhibitors, cycloheximide; cell reporter, cycloheximide protein synthesis inhibition counterscreen; actives 12% (n = 300,000); max response, %; in the data active = max response mostly above about 13%, no sharp cut-off; inactive = mostly below about 14%; note: read at 38.3 µM for the half of the compounds with a filed dose; 0% is about no effect
LASV entry inh: inhibitors of Lassa virus binding or cell entry; Lassa virus pseudotype entry inhibition, cell reporter; Potency, µM (top dose mostly 37.9 µM), for the others: top-dose activity change, negative = inhibition, actives largely listed as inhibitors; actives 1.2% (n = 300,000); calls by dose curve; tested in HEK293 cells; note: potency is the fitted concentration of half-maximal effect; % is set by controls: 0 for no effect and ±100 for the full control effect; nearly all actives have a fitted effect of over 50% in size
Marburg entry inh: inhibitors of Marburg virus binding or cell entry. Potency, µM (doses to about 37.8 µM), for inactives: top-dose activity change, negative = inhibition, hits mostly inhibitors. actives 1.8% (n = 300,000). Marburg virus pseudotyped entry inhibition, cell reporter; calls by dose curve; tested in HEK293 cells; note: potency is the fitted concentration of half-maximal effect; % is set by controls: 0 for no effect and ±100 for the full control effect
HCV inhibitor: inhibitors of hepatitis C virus infection. Huh7.5.1 HCVcc-Cre infection, luciferase reporter, 44 h. Potency, µM (highest dose often 41.8 µM), inactives show at the highest dose activity change, negative = inhibition, hits mostly inhibitors. actives 3.4% (n = 340,000). AID 651820; active = well fitted inhibition curve with a large enough effect; inconclusive = small, poorly fitted or top-dose-only effect, or another doubt; inactive = no such curve, though single readings can be large or run the other way; note: potency is the fitted concentration of half-maximal effect; % is set by controls: 0 for no effect and ±100 for the full control effect
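1,000 cells/well; 4 h culture; + compound; + HCVcc-Cre (~0.5 moi); 44 h; luciferase substrate, RT 15 min; read 15 sec.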
Starred values were filed as active, the others as inactive; ? = inconclusive; / = not tested or not shown; ! = not active in a repeat; [ ] = dose if it differs, or a comment.

SMILES | Shiga inhibitor | FMDV inh | CHX counter | LASV entry inh | Marburg entry inh | HCV inhibitor
O=C(/C=C/c1ccc([N+](=O)[O-])cc1)NCc1ccco1 | 27.2* | 1.1% | 20.2 | ? | ? | -8.7%
CC(C)c1nc(SCC(=O)Nc2ccc(N3CCOCC3)cc2)c2ccccc2n1 | -9.3 | ? | -1.4 | ? | -23.1% | ?
CSC1=NC(=O)/C(=C/c2ccc(SC)cc2)S1 | 96.3 | 18.9% | 30.8* | ? | -10.2%[46.1 µM] | -4.1%
O=C(N/N=C/c1ccc[nH]1)c1cc(-c2cccs2)nc2ccccc12 | -1.1 | ? | -1.4 | ? | ? | ?
CCCCCOc1ccc(Br)cc1/C(C)=N/NC1=NCCN1 | -10.0 | ? | -5.3 | ? | 10µM* | 6.31µM*
Cc1ccccc1-c1nc(CS(=O)CC(=O)NCCN2CCN(Cc3ccccc3)CC2)c(C)o1 (stereo not drawn) | -15.8 | -10.3% | 0.9 | 4.0% | ? | -11.5%
CC12CCCCC1=[N+]([O-])CN2O (stereo not drawn) | -4.2 | -19.8% | -1.4 | -11.4% | 0.4% | 13.5%
O=C(Nc1ccc2c(c1)OCCO2)c1c(F)c(F)c(F)c(F)c1F | 44.8 | 15.9% | 17.4* | 12.5% | 0.0% | -12.8%
COc1ccc(C(=O)Nc2ccc3c(c2)N(C2CCCC2)C(=O)c2ccccc2S3)cc1OC | / | 0.0% | / | 1.26µM* | / | /
Oc1ccc(/C=C/c2ccc3ccccc3n2)cc1 | 23.8 | -87.8% | 7.2 | / | / | ?
COc1ccc2oc(=O)c(-c3nnc(N)s3)cc2c1 | 44.8* | 59.5% | 18.1* | 1.2% | ? | 5.5%
COC(=O)c1cc(OC)c(OC)cc1NC(=O)c1cc(-c2ccccc2)nc2ccccc12 | -3.5 | -16.1% | -0.1 | -6.9% | -15.4% | 7.2%
CCOC(=O)c1ccccc1NC(=O)c1c2c(nc3ccccc13)C(=O)N(C1CCCCC1)C2 | / | -13.2% | / | 6.4%[46.1 µM] | / | /
C(=C\c1ccc2ccccc2n1)/c1ccccc1 | 15.6 | -83.7% | 12.9 | / | / | -7.6%
COc1ccc(C(=O)Nc2ccncc2)cc1OC | -20.8 | / | 17.8 | 14.3% | -0.2% | -22.3%
CCOC(=O)C(C)On1c(-c2cccc(Cl)c2)nc2ccc([N+](=O)[O-])cc21 (stereo not drawn) | 101.9* | -2.2% | 45.7* | ? | -21.3% | ?
N[C@@H](C(=O)O)c1cc(O)ccc1Cl | / | -2.8% | / | / | / | /
Cc1nn2c(-c3ccncc3)ccnc2c1Cl | 5.3 | -13.0% | -3.5 | 10.9% | 8.5% | 25.1%
CC(C)c1ccc(Nc2nc(NCc3ccco3)nc(N3CCOCC3)n2)cc1 | -11.1 | -12.0% | 1.6 | ? | ? | 10µM*
CNC(=O)c1cccc(C#Cc2cncnc2Nc2ccc(OCc3cccc(F)c3)c(Cl)c2)c1 | / | / | / | 0.791µM* | / | /
Cn1c(NCc2ccccc2Cl)nc2ccccc21 | / | 25.2% | / | / | / | 1.8%
CCN(CC)c1ccc(/C=C/c2cc(-c3ccccc3)c3ccccc3n2)cc1 | 23.9 | -34.5% | 16.0* | / | / | 14.1µM*
CCOc1ccc(NC(=O)Nc2cccs2)cc1 | 61.0* | 0.8% | 46.6* | -24.2% | ? | 2.8%
O=C1CCCC/C1=C/Nc1ccc(C(=O)O)cc1 | 41.8 | 36.6% | 29.7* | -0.7% | ? | -13.3%
COc1ccc(C(=O)Nn2cnc3ccccc3c2=O)c(OC)c1 | 39.0* | 68.3% | 25.6* | / | 0.9% | 15.8%
SMILES | Shiga inhibitor | FMDV inh | CHX counter | LASV entry inh | Marburg entry inh | HCV inhibitor
O=C(CSc1ccccn1)Nc1nc2ccccc2s1 | 19.0 | 37.4% | 27.8* | 4.9% | ? | -18.6%
COc1ccc(Oc2c(OC)cc([N+](=O)[O-])c3ncccc23)cc1 | / | ? | / | -31.8% | ? | -24.1%
CCOc1ccc(N(CC)S(=O)(=O)N2CCCC(C(=O)Nc3ccc(OC)c(OC)c3)C2)cc1 (stereo not drawn) | / | ? | / | -29.4%[46.1 µM] | / | /
Nc1ccc(C(=O)N/N=C2\CCCc3c2[nH]c2ccccc32)cc1 | 25.5 | 13.0% | 24.9* | -1.1% | 10.7% | ?
Cc1c(OCC(F)(F)F)ccnc1CS(=O)c1nc2ccccc2[nH]1 (stereo not drawn) | 116.0*! | -13.0% | 26.6* | ? | ? | ?
Cc1ccc(NS(=O)(=O)c2cc(NC(=O)c3ccc4c(c3)NC(=O)CS4)ccc2Cl)c(C)c1 | -20.5 | -22.0% | -1.8 | / | / | 10µM*
COc1ccc(NC(=O)CSc2oc(-c3cccs3)nc2S(=O)(=O)c2ccc(C)cc2)c(OC)c1 | / | 14.2% | / | -17.8%[46.1 µM] | ? | /
O=C(O)c1cc(O)c(O)c(O)c1 | / | -21.5% | / | / | / | /
CCCc1nc2sc3ccccc3c(=O)c2c(=O)n1CCOC | -6.1 | / | -1.3 | / | / | /
Cc1oc(-c2ccccc2NC(=O)c2ccccc2)nc1CNC(=O)C1CC(=O)OC12CCCCC2 (stereo not drawn) | / | 15.2% | / | / | / | /
O=C(Nc1ccc(F)cc1F)N1CCCN(c2ccc([N+](=O)[O-])cn2)CC1 | 14.5 | ? | -1.6 | 10.4% | 4.3% | ?
NC(=O)c1ccc(NC(=O)CNCc2ccccc2Cl)cc1 | 49.2* | 39.9% | 13.5* | / | 8.4%[46.1 µM] | 20.2%
Cc1nc(NC(=O)CSc2nccn2C)sc1C(=O)N(C)C | 42.7* | 3.6% | 21.1* | 12.4% | 5.2% | 18.4%
O=C(CSc1ccccc1F)Nc1ccc(N2CCOCC2)cc1 | / | 54.0% | / | / | / | 9.5%
CCc1ccc(NC(=O)c2noc(C(C)C)c2[N+](=O)[O-])cc1 | 150.6* | 11.5% | 47.6* | / | / | -17.4%
CCOCc1c(C(=O)Nc2ccccc2N2CCN(C)CC2)oc2ccccc12 | / | -23.8% | / | 3.7%[46.1 µM] | ? | 11.2µM*
Cc1cc(=O)[nH]c(SCC(=O)Nc2nc3ccccc3s2)n1 | 22.2 | 18.6% | 8.9 | / | / | 23.7%
Cc1ccc(CC(=O)Nc2ncc([N+](=O)[O-])s2)cc1 | 61.3 | 62.1% | 30.4* | / | / | -4.9%
CC(C)(C)c1ccccc1NC(=O)c1cc(-c2ccncc2)nc2ccccc12 | / | 1.3% | / | -19.9%[46.1 µM] | ? | 11.2µM*
COc1ccc(CCNC(=O)c2ccc(SC)cc2OC)cc1 | -12.0 | -15.2% | 4.0 | -23.9% | ? | -24.3%
CCN1C(=O)/C(=C/c2ccc(N3CCCC3)cc2)NC1=S | 24.1 | -24.5% | 65.7* | -11.8% | ? | ?
O=C(Nc1ccc(Nc2ccccc2)cc1)c1cccc(F)c1 | 117.1* | 22.0% | 35.9* | / | / | ?
COc1ccc(/C=N/Nc2ccc(C(=O)O)cc2)c(OC)c1OC | 79.9* | 40.9% | 47.2* | ? | ? | 23.7%
O=C(CSc1nc2ccccc2s1)NC1CCCC1 | 32.2 | -1.4% | 6.8 | 10.1% | ? | -5.6%
Cc1ccccc1OCc1ccc(C(=O)N2CCOCC2)o1 | 24.5 | 37.0% | -3.5 | 6.0%[46.1 µM] | 11.6%[46.1 µM] | -0.4%
COc1ccc(-c2nnn(Cc3ccccc3)n2)cc1 | 86.4* | 107.0% | 44.1* | ? | 7.0% | 8.3%
